A short description of experiment [1]: AP1 Signaling Pathway (AID 357; active means well fitted curve in either direction with a large enough effect, not every such curve was filed as active;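 further: ME-180 reporter cells stimulated with EGF at its EC50 level; on the % scale 0 is the no-effect control and ±100 the full control effect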). Particulars: ME-180 AP-1-bla reporter, EGF-induced, beta-lactamase ratio, 5 h; at 38 µM (top of the series). In outline:
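In this screen, ME-180 cells in Opti-MEM with 0.5% dialyzed FBS received EC50 EGF and compound titrations for 5 h. AP-1 reporter beta-lactamase was detected via CCF4 ratio, giving AC50 for positive and negative modulators.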

The target of experiment [2] is Cytochrome P450 1A2 (Homo sapiens) (UniProt P05177). In words: p450-cyp1a2 (AID 410; calls by dose curve; further: potency means the concentration at half of the fitted maximal effect). In outline:
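Human CYP1A2 (20nM) demethylated Luciferin-ME at its Km (100uM) in 100mM KPO4. After 10 min compound preincubation, NADPH regeneration ran the reaction 60 min at room temperature. Luciferin was read by luminescence, normalized to 57 uM furafylline.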

A short description of experiment [3]: NFAT Signaling Pathway (AID 444; active means well fitted curve in either direction with a large enough effect, not every such curve was filed as active;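 further: carbachol stimulus at about its EC50 of 1 µM final; on the % scale 0 is the no-effect control and ±100 the full control effect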). Particulars: Jurkat NFAT-bla M1, carbachol, beta-lactamase ratio, 5 h; at 38 µM (top of the series). A digest of the protocol:
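Read-out: CCF4 FRET ratio (460 nm/530 nm) after 1 h RT dye loading, used for %activity and AC50 from titration series. Cells: Jurkat NFAT-β-lactamase/M1 line, treated with compound plus 1 uM carbachol for 5 h, 37 °C.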

The nature of experiment [4]: Stat Signaling Pathway (AID 446; active means well fitted curve in either direction with a large enough effect, not every such curve was filed as active;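 further: ME-180 cervical cancer cells given 40 pM IL-6 alongside compound; SIE-controlled beta-lactamase reporter measured as 460/530 nm FRET emission ratio; on the % scale 0 is the no-effect control and ±100 the full control effect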). Particulars: ME-180 SIE beta-lactamase reporter, IL-6 stimulated, 5 h; at 38 µM (top of the series). A digest of the protocol: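 Screening format detects activators and inhibitors alike: ME-180 SIE-bla cells stimulated at 40 pM IL-6 for 5 hrs with compound, then dual-emission beta-lactamase read at 405 nm excitation.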
In experiment [5] the target is Glucocorticoid receptor (Homo sapiens) (UniProt P04150). Nature of the experiment: GR-GFP Redistribution (AID 450;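 active means compounds whose dose series gives a full or clear partial fitted curve of increased nuclear translocation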; further: potency means the concentration at half of the fitted maximal effect). The following applies: U2OS GR-GFP nuclear translocation, laser cytometry, 2 h.
Glucocorticoid receptor (Homo sapiens), sequence (P04150 whole entry, looked up, the tested form may be a part): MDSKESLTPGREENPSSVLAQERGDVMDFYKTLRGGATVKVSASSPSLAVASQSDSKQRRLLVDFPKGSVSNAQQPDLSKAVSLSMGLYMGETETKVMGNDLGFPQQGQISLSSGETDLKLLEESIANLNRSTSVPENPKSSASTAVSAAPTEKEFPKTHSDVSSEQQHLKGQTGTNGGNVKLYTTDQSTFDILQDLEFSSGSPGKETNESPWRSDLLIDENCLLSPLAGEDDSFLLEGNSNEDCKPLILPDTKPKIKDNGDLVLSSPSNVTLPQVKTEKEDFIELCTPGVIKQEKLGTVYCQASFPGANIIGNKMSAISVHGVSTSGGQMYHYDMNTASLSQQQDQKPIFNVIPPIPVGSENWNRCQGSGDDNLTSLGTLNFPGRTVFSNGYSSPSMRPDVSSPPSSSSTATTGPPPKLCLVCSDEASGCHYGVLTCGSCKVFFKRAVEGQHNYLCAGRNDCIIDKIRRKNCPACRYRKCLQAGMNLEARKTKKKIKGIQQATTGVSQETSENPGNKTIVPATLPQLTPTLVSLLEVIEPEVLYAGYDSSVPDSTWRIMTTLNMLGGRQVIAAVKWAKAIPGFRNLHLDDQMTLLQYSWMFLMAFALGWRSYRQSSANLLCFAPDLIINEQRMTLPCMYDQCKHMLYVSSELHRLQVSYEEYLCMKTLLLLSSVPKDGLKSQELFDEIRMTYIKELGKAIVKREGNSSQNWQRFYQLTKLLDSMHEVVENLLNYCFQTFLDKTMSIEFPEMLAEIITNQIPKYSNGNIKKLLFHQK
Experiment [6] shares this target. In words: GR-EFC Redistribution (AID 451; calls by dose curve; further: potency means the concentration at half of the fitted maximal effect). The following applies: CHO-K1 GR-EFC translocation, beta-gal luminescence, 2 h. A digest of the protocol: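 Translocation of GR-ED fusion to nuclear EA restores b-gal, read by luminescence after 1 h room-temperature detection. Engineered CHO-K1 biosensor cells, 1,000/well, exposed 2 h at 37 C to titrations up to 46 uM final.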

Experiment [7] has as its target 3',5'-cyclic-AMP phosphodiesterase 4B (Homo sapiens) (UniProt Q07343). Nature of the experiment: qHTS Assay for Inhibitors of PDE-IV (AID 607; active means well fitted activation curve with a large enough effect in the main read-out, with a control signal flat, not every such curve was filed as active; further: % of control where 0% means no effect). A digest of the protocol:
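The readout is membrane depolarisation from a cAMP-sensing CNG channel, detected with a potential dye at ex 535/em 590. Cells were HEK293-derived (endogenous PDE-IV) at 1000 cells/well, titrated up to 22.9 uM final.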
A general note: Quantitative high-throughput screening tests each substance at several concentrations.

The target in experiment [8] is Guanine nucleotide-binding protein G(i) subunit alpha-1 (Homo sapiens) (UniProt P63096). Nature of the experiment: qHTS Assay for Inhibitors of RGS12 GoLoco Motif Activity (Green Fluorophore) (AID 879).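 Further: 0% = labeled peptide with Gαi1 and full inhibition = labeled peptide alone without protein; negative values mean loss of peptide binding seen as reduced polarization.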 A digest of the protocol:
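Fluorescence polarization assay: 50 nM Gαi1 with 10 nM FITC-labeled RGS12 GoLoco peptide in 10 mM Tris pH 7.5, 150 mM NaCl, 0.1 mM GDP, 0.05% NP40, 10 min at room temperature with compound.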

For experiment [9], the target named is Cytochrome P450 2C9 (Homo sapiens) (UniProt P11712). Nature of the experiment: qHTS Assay for Inhibitors and Substrates of Cytochrome P450 2C9 (AID 883). Further: potency means the concentration at half of the fitted maximal effect; nearly all actives have a fitted effect of over 60% in size. In outline: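 Luminescent read-out of deoxyluciferin hydroxylation, normalized to 57uM sulphaphenazole (AC100). Reaction: 10nM enzyme, 100uM Luciferin-H (equal to KM), 25mM KPO4, 10 min compound preincubation, then 60 min with NADPH regeneration, both at 37C.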
Cytochrome P450 2C9 (Homo sapiens), sequence (P11712 whole entry, looked up): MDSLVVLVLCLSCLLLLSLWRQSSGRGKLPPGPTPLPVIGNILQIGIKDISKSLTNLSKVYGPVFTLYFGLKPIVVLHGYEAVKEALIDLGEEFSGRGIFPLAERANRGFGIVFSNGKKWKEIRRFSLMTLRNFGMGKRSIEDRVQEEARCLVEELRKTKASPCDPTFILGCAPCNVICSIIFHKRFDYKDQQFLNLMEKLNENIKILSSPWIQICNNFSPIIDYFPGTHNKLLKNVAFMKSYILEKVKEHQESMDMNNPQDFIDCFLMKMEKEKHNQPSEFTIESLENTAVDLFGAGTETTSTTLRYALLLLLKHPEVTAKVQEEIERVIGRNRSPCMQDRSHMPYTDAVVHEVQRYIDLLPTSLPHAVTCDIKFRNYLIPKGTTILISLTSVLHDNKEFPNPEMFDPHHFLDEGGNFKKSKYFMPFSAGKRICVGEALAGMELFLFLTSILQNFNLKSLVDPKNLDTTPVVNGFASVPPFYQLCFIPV

Experiment [10] has as its target Cytochrome P450 3A4 (Homo sapiens) (UniProt P08684). In words: qHTS Assay for Activators of Cytochrome P450 3A4 (AID 885). Further: nearly all actives have a fitted effect of over 65% in size. In outline: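 Steps: enzyme/substrate mix dispensed; compound added, 10 min RT; NADPH regeneration solution added, 60 min RT; luciferin detection buffer stops reaction; 20 min later luminescence measured.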
A short description of experiment [11]: qHTS Assay for Identification of Small Molecule Agonists for Thrombopoietin (TPO) Signaling Pathway (AID 917). Further: on the % scale 0 is the no-effect control and ±100 the full control effect. A digest of the protocol:
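Reporter: GpIIb promoter–luciferase in murine Ba/F3 expressing human TPO receptor. Pre-starved of IL-3 overnight; compounds with 26 pM TPO, 24 hrs, 37 C/5% CO2; luminescence read.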

For experiment [12], the target named is Muscarinic acetylcholine receptor M1 (Rattus norvegicus) (UniProt P08482). In words: qHTS Assay for Antagonists of Acetylcholine Muscarinic M1 Receptor: Measurement of IP-One Response (AID 944). Further: nearly all actives have a fitted effect of over 75% in size. A digest of the protocol:
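CHO cells expressing rat M1 receptor, recovered overnight, were pre-incubated 10 min with compound, then stimulated 30 min with carbachol at EC80 (200 nM) in LiCl-containing buffer, pH 7.4. IP1 accumulation was read by HTRF (620/665 nm).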

In experiment [13] the target is Pyruvate kinase (Leishmania mexicana) (UniProt Q27686). In words: qHTS Validation Assay for Inhibitors of Leishmania Mexicana Pyruvate Kinase (AID 945).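 Further: 0% = DMSO only neutral control wells.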 In outline:
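Substrate mix (0.5 mM PEP, 0.1 mM ADP, 7 mM MgCl2, 50 mM KCl, pH 7.2 imidazole) received compound by pin tool, then 0.2 nM LmPYK E451W. After 1 h at room temperature, PKLight was added and luminescence measured.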

Experiment [14] addresses Pyruvate kinase PKM (Homo sapiens) (UniProt P14618). In words: qHTS Assay for Activators of Human Muscle Pyruvate Kinase (AID 954; active means well fitted curve in the direction sought with a large enough effect, not every such curve was filed as active;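 further: 0% = uninhibited enzyme and -100% = no enzyme or full thiadiazolimine inhibition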). A digest of the protocol: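 Reaction: 0.1 nM purified PKM2 with 0.5 mM phosphoenolpyruvate and 0.1 mM ADP, room temperature, 1 h. Readout: luciferase-based ATP luminescence after stop reagent. Activators judged against a 0.3 nM enzyme column.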

Experiment [15] deals with alpha-glucosidase (Oryza sativa, rice) (UniProt Q653V4). In words: Counterscreen for Glucocerebrosidase Inhibitors: qHTS Assay for Rice alpha-Glucosidase at pH 5.0 (AID 997).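 Further: 0% = full activity with enzyme and -100% = basal without enzyme.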 A digest of the protocol:
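Rice alpha-glucosidase (4 nM final) with 400 uM 4-methylumbelliferyl-alpha-D-glucopyranoside in citrate buffer pH 5.0, 20 min at room temperature, stopped at pH 10; fluorescence 365/440 nm, compounds 0.7 nM–77 uM, AC50 from Hill fits.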
(In general: Counterscreens check selectivity or assay interference.)

Experiment [16] is described as follows: Validation of Assay for Modulators of Lamin A Splicing (AID 1459; active means well fitted curve in the direction sought with a large enough effect in the signal ratio; the % refers to the signal ratio;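 further: cells exposed to compound for two days before reading; 0% is about no effect; ratio rise marks activators and ratio drop marks inhibitors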). A digest of the protocol: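 Splicing correction read as GFP (500-530 nm) over DsRed2 (575-640 nm) object intensity after 48 h compound exposure of reporter HeLa S3 clones (600 cells/well, 2% FBS medium); ancitabine and cycloheximide titrations, 0.5% DMSO as vehicle.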
Experiment [17] can be described thus: qHTS Assay for Lipid Storage Modulators (AID 1519; calls by dose curve). The following applies: Drosophila S3 cells, BODIPY lipid droplet/cell ratio, laser cytometry, cells loaded with oleic acid. In outline: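 Cells seeded at 5,000 per well were treated with compounds over a concentration series and loaded with oleic acid (400 uM, as added). Lipid droplet fluorescence (488 nm excitation, 500-530 nm channel) was read by laser-scanning cytometry and normalized to 20 uM Triacsin C.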

The nature of experiment [18]: Counterscreen for APE1 Inhibitors: Fluorescent Dye Displacement Validation Assay (AID 1707). Further: potency means the concentration at half of the fitted maximal effect. A digest of the protocol: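 Assay buffer: Tris-HCl pH7.5 with 50mM NaCl, 2 mM MgCl2, 0.01% Tween-20. Dye 250 nM, duplex 50 nM final. Readout: decrease in ThO endpoint fluorescence, 480 nm excitation, 540 nm emission.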

Records with an inconclusive call do not appear. The source made the active and inactive calls. Unless noted, the call rests on the fitted dose curve; in most records, active means well fitted curve in the direction sought with a large enough effect; inconclusive means small, poorly fitted or top-dose-only effect, or another doubt; inactive means no such curve, though single readings can be large; an effect the other way counts as inactive or inconclusive.

Pyruvate kinase (Leishmania mexicana), sequence (Q27686 2-499 E452W): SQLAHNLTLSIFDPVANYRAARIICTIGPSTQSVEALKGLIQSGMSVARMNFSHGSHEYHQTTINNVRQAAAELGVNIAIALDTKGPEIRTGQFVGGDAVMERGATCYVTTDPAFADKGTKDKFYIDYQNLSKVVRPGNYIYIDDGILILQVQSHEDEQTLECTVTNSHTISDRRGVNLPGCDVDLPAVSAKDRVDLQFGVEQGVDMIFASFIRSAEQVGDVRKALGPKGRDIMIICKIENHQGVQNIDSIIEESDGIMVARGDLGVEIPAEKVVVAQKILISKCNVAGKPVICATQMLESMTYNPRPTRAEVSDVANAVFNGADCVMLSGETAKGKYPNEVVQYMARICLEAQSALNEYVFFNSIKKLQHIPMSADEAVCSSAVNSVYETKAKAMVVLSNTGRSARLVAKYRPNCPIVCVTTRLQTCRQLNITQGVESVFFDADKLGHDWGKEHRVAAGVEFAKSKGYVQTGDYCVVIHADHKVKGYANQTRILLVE
Cytochrome P450 3A4 (Homo sapiens), sequence (P08684 whole entry, looked up): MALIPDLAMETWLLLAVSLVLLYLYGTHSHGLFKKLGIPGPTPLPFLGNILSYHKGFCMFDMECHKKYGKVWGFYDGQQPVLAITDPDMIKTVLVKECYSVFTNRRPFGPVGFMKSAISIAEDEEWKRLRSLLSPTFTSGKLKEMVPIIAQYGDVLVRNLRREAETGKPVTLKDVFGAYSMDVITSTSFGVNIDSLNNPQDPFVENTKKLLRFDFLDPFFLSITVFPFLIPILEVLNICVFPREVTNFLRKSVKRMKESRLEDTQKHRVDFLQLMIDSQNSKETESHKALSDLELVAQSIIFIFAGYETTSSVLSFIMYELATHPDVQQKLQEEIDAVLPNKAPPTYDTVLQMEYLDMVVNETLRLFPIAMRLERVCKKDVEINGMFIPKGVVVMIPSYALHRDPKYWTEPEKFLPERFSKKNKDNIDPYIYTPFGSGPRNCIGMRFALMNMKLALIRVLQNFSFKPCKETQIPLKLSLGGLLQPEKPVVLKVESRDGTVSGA
3',5'-cyclic-AMP phosphodiesterase 4B (Homo sapiens), sequence (Q07343 whole entry, looked up): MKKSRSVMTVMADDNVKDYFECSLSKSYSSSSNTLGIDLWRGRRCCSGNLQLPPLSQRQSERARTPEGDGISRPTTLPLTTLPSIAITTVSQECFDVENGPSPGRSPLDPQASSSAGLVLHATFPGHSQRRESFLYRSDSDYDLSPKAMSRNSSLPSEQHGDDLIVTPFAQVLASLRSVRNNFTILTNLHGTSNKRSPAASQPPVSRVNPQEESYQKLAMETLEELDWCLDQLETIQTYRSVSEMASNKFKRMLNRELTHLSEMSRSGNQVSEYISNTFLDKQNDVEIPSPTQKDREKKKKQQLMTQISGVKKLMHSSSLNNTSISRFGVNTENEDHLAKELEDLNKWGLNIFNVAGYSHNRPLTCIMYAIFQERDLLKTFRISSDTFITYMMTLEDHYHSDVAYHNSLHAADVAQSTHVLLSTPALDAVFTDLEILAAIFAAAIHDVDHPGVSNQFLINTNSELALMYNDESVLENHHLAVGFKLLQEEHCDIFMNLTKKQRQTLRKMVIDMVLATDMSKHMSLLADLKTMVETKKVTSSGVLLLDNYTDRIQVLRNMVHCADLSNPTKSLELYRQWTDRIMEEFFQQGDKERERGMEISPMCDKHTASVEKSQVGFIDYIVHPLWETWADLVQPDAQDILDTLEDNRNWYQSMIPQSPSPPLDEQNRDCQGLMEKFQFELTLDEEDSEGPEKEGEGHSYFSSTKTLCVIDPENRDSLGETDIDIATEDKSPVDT
Pyruvate kinase PKM (Homo sapiens), sequence (P14618 whole entry, looked up): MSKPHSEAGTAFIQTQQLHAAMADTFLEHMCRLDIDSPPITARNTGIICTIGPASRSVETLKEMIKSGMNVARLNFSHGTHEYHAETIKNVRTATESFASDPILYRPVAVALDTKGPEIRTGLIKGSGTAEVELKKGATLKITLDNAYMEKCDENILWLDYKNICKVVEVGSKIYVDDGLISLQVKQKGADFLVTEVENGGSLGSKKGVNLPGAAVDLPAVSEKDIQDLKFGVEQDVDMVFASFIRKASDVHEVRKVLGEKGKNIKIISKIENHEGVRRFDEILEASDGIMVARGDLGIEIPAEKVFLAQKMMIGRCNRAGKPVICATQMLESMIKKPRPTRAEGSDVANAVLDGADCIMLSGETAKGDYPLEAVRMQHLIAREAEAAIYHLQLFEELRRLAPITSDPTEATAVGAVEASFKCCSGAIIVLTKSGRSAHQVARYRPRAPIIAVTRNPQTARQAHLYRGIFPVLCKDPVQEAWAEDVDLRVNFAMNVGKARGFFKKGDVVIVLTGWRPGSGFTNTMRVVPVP
Muscarinic acetylcholine receptor M1 (Rattus norvegicus), sequence (P08482 whole entry, looked up): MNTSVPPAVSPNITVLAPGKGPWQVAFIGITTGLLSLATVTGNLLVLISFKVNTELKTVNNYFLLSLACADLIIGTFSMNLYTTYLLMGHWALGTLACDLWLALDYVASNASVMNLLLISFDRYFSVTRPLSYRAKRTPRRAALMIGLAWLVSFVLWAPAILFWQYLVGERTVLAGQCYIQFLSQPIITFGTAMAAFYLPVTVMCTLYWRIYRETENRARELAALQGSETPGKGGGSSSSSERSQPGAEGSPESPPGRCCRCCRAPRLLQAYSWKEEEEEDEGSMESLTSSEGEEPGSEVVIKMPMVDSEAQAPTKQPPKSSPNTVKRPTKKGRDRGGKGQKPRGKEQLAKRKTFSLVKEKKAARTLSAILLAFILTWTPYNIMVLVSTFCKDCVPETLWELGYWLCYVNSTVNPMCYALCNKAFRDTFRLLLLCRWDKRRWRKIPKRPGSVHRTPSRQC
Cytochrome P450 1A2 (Homo sapiens), sequence (P05177 whole entry, looked up): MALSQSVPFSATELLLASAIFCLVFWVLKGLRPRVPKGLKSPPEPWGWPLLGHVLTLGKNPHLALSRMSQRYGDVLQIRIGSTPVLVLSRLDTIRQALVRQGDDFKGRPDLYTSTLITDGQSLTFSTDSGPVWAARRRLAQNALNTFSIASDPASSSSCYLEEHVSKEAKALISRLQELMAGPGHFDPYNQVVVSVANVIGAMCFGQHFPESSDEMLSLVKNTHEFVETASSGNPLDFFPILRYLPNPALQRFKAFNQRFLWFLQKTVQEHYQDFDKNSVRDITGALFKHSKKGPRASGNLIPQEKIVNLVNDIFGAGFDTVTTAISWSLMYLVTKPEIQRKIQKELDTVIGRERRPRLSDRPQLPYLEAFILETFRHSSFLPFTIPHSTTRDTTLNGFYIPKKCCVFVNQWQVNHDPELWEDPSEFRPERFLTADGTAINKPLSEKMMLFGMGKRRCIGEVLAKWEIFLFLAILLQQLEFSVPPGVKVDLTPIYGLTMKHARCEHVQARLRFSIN
Guanine nucleotide-binding protein G(i) subunit alpha-1 (Homo sapiens), sequence (P63096 whole entry, looked up): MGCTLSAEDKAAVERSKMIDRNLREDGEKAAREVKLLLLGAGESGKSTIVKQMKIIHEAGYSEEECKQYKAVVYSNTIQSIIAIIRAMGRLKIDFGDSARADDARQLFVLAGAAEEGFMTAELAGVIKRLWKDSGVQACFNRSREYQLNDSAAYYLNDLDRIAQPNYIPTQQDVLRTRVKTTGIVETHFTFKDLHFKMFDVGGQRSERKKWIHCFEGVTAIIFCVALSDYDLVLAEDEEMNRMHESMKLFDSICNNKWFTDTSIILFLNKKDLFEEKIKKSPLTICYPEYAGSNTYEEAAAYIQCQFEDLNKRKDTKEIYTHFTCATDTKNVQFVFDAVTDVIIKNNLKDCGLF

With `O=C(Nc1cc(C(=O)Nc2ccc(S(=O)(=O)O)cc2S(=O)(=O)O)cc(C(=O)Nc2ccc(S(=O)(=O)O)cc2S(=O)(=O)O)c1)Nc1cc(C(=O)Nc2ccc(S(=O)(=O)O)cc2S(=O)(=O)O)cc(C(=O)Nc2ccc(S(=O)(=O)O)cc2S(=O)(=O)O)c1`, the activity change, negative = inhibition is 5.96% (inactive) in [1], 1.34% (inactive) in experiment [3] and 10.5% (inactive) in experiment [17] (at 57.5 µM (top of the series)). The Potency in experiment [2] is 31.6 µM (active); in experiment [5], > 46 µM (inactive); in experiment [6] it was > 46 µM (inactive); in experiment [9], 7.94 µM (active); in experiment [18] it was 4.47 µM (active). Also, the activity, negative = inhibition in [4] was -91.7% (active). For the same molecule, the Potency entry in experiment [7], in [10], in experiment [11], in experiment [12] and in [13] was “inactive” each time. For the same molecule, the molecule was called inactive in experiment [8], in [14], in [15] and in experiment [16]. The max response was -19.5% in experiment [17] (measured here: cell count channel max response) and -13.3% in experiment [17] (measured here: lipid channel max response).

The record behind these values is PubChem BioAssay (NCATS).
